# Assay results published in ChEMBL document CHEMBL1961873, “Compounds: GSK PKIS; Assays: Nanosyn kinase panel” (2012).
# What was measured:
# [1] = target: Dual specificity protein kinase CLK3 (Homo sapiens) (UniProt P49761); details: at 1 µM;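 further: each value is the mean inhibition of CLK3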
# [2] = target: Dual specificity tyrosine-phosphorylation-regulated kinase 1A (Homo sapiens) (UniProt Q13627); details: at 0.1 µM
# [3] = target: Dual specificity tyrosine-phosphorylation-regulated kinase 1A (Homo sapiens) (UniProt Q13627); details: at 1 µM
# [4] = target: Dual specificity tyrosine-phosphorylation-regulated kinase 1B (Homo sapiens) (UniProt Q9Y463); details: at 0.1 µM
# Chain of Dual specificity tyrosine-phosphorylation-regulated kinase 1B (Homo sapiens) (Q9Y463 whole entry, looked up): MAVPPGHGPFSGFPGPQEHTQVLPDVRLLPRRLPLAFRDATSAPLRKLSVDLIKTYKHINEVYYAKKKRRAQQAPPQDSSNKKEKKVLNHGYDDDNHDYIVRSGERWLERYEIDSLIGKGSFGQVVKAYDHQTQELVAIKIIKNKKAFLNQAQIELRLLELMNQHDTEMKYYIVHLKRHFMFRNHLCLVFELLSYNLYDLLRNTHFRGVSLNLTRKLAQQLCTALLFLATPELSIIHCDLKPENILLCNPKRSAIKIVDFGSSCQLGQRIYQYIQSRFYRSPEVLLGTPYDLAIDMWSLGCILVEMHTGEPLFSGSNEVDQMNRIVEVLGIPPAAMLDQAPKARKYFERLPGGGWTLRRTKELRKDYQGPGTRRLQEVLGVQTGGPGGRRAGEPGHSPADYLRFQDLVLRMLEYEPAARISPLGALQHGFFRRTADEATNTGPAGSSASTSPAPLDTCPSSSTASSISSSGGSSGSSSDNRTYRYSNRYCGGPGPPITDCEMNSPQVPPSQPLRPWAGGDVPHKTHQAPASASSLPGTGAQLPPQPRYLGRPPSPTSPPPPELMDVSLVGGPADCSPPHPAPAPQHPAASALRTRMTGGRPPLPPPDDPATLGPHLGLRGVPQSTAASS
# [5] = target: Dual specificity tyrosine-phosphorylation-regulated kinase 1B (Homo sapiens) (UniProt Q9Y463); details: at 1 µM
# [6] = target: T1, Dual specificity tyrosine-phosphorylation-regulated kinase 2 (Homo sapiens) (UniProt Q92630); details: at 0.1 µM
# T1 sequence (whole entry): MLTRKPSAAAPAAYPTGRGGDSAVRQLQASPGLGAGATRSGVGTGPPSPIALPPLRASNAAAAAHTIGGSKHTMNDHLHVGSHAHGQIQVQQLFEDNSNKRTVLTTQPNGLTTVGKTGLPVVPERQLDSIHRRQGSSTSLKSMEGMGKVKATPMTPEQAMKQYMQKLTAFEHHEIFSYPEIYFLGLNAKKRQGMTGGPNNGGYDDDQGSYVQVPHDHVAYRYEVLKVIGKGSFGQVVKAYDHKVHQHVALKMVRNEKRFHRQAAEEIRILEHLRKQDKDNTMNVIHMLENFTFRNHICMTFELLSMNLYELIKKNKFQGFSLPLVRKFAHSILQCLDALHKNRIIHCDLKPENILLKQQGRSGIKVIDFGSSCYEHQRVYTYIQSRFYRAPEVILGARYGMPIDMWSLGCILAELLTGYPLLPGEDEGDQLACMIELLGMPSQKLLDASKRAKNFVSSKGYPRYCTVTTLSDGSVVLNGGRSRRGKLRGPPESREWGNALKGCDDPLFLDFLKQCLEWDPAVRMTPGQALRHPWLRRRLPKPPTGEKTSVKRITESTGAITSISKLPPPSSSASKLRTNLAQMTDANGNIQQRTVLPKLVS
# [7] = target: T1, Dual specificity tyrosine-phosphorylation-regulated kinase 2 (Homo sapiens); details: at 1 µM
# [8] = target: Glycogen synthase kinase-3 alpha (Homo sapiens) (UniProt P49840); details: at 0.1 µM
# Chain of Glycogen synthase kinase-3 alpha (Homo sapiens) (P49840 2-483 limits assumed): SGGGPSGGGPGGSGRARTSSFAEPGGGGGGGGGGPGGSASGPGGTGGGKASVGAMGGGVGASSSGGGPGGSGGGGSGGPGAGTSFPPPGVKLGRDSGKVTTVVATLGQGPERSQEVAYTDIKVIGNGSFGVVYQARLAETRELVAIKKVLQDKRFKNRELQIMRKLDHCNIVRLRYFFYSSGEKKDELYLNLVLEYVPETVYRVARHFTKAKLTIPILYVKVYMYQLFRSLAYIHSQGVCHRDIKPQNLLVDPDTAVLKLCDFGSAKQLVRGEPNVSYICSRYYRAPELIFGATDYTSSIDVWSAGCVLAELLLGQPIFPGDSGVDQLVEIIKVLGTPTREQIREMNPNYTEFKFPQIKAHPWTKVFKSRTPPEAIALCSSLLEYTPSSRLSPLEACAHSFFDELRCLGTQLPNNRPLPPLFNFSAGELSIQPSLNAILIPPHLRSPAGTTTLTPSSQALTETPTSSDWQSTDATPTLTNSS
# [9] = target: Glycogen synthase kinase-3 alpha (Homo sapiens) (UniProt P49840); details: at 1 µM
# [10] = target: Glycogen synthase kinase-3 beta (Homo sapiens) (UniProt P49841); details: at 0.1 µM
# Chain of Glycogen synthase kinase-3 beta (Homo sapiens) (P49841 whole entry, looked up): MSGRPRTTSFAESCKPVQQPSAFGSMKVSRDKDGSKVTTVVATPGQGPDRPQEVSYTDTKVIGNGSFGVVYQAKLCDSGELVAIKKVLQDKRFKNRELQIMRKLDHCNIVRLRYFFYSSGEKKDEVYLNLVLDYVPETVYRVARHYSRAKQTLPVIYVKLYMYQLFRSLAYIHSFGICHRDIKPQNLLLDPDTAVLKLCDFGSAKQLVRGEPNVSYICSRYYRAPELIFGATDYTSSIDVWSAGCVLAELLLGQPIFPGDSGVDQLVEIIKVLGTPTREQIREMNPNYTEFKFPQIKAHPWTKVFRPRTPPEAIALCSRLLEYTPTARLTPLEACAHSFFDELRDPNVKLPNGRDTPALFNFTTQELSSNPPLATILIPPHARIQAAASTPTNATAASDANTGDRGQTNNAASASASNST
# [11] = target: Glycogen synthase kinase-3 beta (Homo sapiens) (UniProt P49841); details: at 1 µM
# [12] = target: Homeodomain-interacting protein kinase 1 (Homo sapiens) (UniProt Q86Z02); details: at 0.1 µM
# Chain of Homeodomain-interacting protein kinase 1 (Homo sapiens) (Q86Z02 whole entry, looked up): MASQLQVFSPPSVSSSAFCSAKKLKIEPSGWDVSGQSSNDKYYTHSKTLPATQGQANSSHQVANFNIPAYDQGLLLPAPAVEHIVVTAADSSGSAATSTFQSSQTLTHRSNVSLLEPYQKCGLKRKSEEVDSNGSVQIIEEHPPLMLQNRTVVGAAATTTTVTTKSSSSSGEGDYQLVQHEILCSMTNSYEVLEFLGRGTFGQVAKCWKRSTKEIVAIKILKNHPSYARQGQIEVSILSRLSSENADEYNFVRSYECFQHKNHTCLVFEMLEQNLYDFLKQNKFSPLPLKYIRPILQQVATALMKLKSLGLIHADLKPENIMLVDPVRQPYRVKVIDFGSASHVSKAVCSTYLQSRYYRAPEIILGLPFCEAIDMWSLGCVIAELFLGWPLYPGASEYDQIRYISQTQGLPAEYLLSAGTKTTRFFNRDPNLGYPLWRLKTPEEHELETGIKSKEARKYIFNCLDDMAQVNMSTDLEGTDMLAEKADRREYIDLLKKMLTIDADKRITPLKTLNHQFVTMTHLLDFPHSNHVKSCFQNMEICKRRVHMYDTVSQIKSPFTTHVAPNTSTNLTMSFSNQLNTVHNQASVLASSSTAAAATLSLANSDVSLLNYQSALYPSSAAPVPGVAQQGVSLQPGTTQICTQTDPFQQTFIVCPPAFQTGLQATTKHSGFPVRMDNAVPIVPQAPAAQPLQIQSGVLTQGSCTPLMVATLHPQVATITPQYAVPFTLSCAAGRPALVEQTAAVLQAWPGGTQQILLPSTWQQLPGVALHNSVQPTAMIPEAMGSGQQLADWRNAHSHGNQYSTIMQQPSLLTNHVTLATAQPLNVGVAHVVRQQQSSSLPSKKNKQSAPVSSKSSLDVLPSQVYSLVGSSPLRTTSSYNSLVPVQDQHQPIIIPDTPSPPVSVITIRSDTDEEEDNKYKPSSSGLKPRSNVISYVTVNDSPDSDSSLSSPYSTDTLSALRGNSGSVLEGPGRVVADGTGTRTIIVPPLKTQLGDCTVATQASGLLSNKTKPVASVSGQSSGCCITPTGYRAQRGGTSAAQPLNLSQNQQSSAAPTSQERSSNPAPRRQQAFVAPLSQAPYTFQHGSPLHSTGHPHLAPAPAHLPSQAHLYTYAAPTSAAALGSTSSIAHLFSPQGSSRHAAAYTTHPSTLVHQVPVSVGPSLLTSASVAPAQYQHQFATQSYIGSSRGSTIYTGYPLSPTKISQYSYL
# [13] = target: Homeodomain-interacting protein kinase 1 (Homo sapiens) (UniProt Q86Z02); details: at 1 µM
# [14] = target: T2, Homeodomain-interacting protein kinase 4 (Homo sapiens) (UniProt Q8NE63); details: at 0.1 µM
# T2 sequence (whole entry): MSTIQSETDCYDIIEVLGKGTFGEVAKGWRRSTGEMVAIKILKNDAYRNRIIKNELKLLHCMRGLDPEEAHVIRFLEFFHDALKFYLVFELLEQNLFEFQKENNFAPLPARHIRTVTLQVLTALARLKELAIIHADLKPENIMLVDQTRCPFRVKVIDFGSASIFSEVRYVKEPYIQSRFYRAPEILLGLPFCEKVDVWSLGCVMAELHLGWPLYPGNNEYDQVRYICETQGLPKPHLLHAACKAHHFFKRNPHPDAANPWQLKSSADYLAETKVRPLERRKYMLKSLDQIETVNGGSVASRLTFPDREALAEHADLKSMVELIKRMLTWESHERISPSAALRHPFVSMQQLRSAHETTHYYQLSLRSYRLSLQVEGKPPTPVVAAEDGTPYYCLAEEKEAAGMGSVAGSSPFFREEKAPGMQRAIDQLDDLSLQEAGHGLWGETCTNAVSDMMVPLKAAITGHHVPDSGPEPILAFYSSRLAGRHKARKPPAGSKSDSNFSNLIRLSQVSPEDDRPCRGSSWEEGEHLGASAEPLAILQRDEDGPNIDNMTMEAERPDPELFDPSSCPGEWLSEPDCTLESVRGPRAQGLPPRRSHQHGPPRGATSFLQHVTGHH
# [15] = target: T2, Homeodomain-interacting protein kinase 4 (Homo sapiens); details: at 1 µM
# [16] = target: Mitogen-activated protein kinase 9 (Homo sapiens) (UniProt P45984); details: at 0.1 µM
# Chain of Mitogen-activated protein kinase 9 (Homo sapiens) (P45984 whole entry, looked up): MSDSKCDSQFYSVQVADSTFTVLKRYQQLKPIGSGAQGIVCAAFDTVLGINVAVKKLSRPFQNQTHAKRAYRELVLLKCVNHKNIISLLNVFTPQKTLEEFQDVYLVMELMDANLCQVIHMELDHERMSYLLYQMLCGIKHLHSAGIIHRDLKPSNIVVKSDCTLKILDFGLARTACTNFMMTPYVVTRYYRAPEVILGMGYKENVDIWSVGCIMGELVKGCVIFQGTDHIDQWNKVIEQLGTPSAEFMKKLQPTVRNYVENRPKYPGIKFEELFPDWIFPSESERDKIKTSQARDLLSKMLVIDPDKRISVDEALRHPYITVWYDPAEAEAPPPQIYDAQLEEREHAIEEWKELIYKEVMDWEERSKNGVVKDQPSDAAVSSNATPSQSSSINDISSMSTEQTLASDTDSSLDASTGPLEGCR
# [17] = target: Mitogen-activated protein kinase 9 (Homo sapiens) (UniProt P45984); details: at 1 µM
# [18] = target: Mitogen-activated protein kinase 1 (Homo sapiens) (UniProt P28482); details: at 0.1 µM
# Chain of Mitogen-activated protein kinase 1 (Homo sapiens) (P28482 whole entry): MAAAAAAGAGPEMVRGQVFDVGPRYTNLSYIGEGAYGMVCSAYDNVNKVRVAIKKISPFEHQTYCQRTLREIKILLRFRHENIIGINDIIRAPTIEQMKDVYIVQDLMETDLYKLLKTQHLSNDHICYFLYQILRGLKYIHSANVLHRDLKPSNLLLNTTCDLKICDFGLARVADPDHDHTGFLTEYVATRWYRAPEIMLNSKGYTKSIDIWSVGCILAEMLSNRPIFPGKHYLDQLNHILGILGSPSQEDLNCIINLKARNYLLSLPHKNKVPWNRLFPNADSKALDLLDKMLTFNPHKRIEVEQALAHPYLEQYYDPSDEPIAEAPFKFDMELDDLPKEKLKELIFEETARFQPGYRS
# [19] = target: Mitogen-activated protein kinase 1 (Homo sapiens) (UniProt P28482); details: at 1 µM
# [20] = target: Mitogen-activated protein kinase 3 (Homo sapiens) (UniProt P27361); details: at 0.1 µM;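 further: each value is a mean inhibition figure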
# Chain of Mitogen-activated protein kinase 3 (Homo sapiens) (P27361 whole entry): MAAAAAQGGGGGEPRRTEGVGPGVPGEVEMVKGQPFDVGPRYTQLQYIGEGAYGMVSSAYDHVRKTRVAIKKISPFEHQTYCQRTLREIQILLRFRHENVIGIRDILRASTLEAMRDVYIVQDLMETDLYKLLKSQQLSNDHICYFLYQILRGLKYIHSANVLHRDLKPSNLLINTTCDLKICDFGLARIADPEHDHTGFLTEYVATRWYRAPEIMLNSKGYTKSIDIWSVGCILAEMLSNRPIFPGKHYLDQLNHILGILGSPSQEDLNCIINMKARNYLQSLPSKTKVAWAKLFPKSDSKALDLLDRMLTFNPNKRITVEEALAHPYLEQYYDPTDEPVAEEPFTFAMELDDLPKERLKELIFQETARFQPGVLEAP
# Chain of Dual specificity protein kinase CLK3 (Homo sapiens) (P49761 whole entry, looked up): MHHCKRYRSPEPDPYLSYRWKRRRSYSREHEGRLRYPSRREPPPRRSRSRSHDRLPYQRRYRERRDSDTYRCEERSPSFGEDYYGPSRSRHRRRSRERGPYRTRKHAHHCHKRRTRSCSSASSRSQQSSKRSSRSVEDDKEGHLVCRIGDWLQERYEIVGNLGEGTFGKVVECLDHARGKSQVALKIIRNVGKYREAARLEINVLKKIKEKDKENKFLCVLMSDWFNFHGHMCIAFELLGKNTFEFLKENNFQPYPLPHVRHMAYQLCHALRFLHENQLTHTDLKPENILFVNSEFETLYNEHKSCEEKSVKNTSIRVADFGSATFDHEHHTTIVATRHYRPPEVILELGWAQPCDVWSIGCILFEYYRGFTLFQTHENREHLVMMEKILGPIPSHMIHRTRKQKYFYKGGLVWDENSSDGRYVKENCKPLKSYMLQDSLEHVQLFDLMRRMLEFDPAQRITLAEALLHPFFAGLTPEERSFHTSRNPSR
Structure (SMILES),inhibition [1] [%],inhibition [2] [%],inhibition [3] [%],inhibition [4] [%],inhibition [5] [%],inhibition [6] [%],inhibition [7] [%],inhibition [8] [%],inhibition [9] [%],inhibition [10] [%],inhibition [11] [%],inhibition [12] [%],inhibition [13] [%],inhibition [14] [%],inhibition [15] [%],inhibition [16] [%],inhibition [17] [%],inhibition [18] [%],inhibition [19] [%],inhibition [20] [%]
Cc1cc(O)cc(C)c1/C=C/c1cncc(-c2nn[nH]n2)c1,-1.62,1.17,2.98,-1.94,-1.27,2.24,3.95,-2.04,3.03,-2.15,2.36,-4.42,-1.96,1.12,3.32,7.47,9.2,4.59,5.51,4.38
[O-][S+]1CCN(Cc2ccc(-c3ccc4ncnc(Nc5ccc(OCc6ccccc6)c(F)c5)c4c3)o2)CC1,11.2,2.61,2.98,1.09,1.08,1.63,3.4,0.27,2.88,-0.3,1.56,-3.01,2.83,1.06,5.51,4.53,4.55,0.52,2.92,1.89
CC(=O)Nc1cccc(C#Cc2cncnc2Nc2ccc(OCc3cccc(F)c3)c(Cl)c2)n1,-0.85,-0.63,-0.35,1.51,2.18,-0.79,-0.95,0.36,1.39,1.37,3.63,1.74,3.28,0.85,1.32,-0.98,-1.17,-0.75,-1.7,-0.64
CS(=O)(=O)CCN(CC#N)Cc1ccc(-c2ccc3ncnc(Nc4ccc(OCc5cccc(F)c5)c(Cl)c4)c3c2)o1,-4.13,-2.78,-0.17,-4.49,-3.08,0.54,0.76,-1.48,0.08,-2.26,-0.38,-6.53,-4.34,0.31,2.79,-0.56,2.18,3.93,1.9,1.67
CCc1cccc(NC(=O)Nc2ccc(Oc3ccc4nc(NC(=O)OC)[nH]c4c3)cc2)c1,0.82,0.05,1.26,0.7,1.1,0.73,1.13,1.53,4.83,1.88,6.49,1.47,4.9,7.33,13.9,2.67,1.01,2.12,0.03,2.25
COc1cc2c(cc1Nc1nc(N3CCc4ccccc43)c3cc[nH]c3n1)N(C(=O)CN(C)C)CC2,2.24,0.78,3.98,0.64,2.3,2.22,2.02,0.35,1.16,0.15,0.72,-1.15,2.7,1.42,2.99,1.11,1.82,0.85,2.12,2.89
COc1ccc(-c2nn3ncccc3c2-c2ccnc(Nc3ccc(Cl)c(C(F)(F)F)c3)n2)cc1,0.49,-0.17,2.05,-1.42,0.89,1.06,1.84,2.46,3.98,1.3,4.05,-0.18,-0.9,1.05,1.36,1.72,4.38,3.47,3.46,4.84
NC(=O)c1ccc(-c2nc(-c3ccccn3)c(-c3ccc4c(c3)OCO4)[nH]2)cc1,1.76,1.47,3.08,-0.77,0.83,1.43,1.31,2.47,3.92,1.88,6.9,-0.15,2.8,1.68,1.67,1.97,5.34,2.52,1.22,1.34
CCn1c(-c2nonc2N)nc2c(C#CC(C)(C)O)nc(CN3CCCC3)cc21,0.53,1.08,2.47,0.74,2.39,-1.68,0.64,5.1,21.6,4.97,18.9,-1.35,2.58,-1.44,0.75,0.67,-2.07,-1.09,0.12,0.51
CNC(=O)c1cncc(/C=C/c2c(Cl)cccc2Cl)c1,-3.4,-1.12,-1.12,-1.13,3.55,3.17,6.98,-0.55,3.81,-1.21,1.92,-2.63,4.11,1.25,7.87,4.08,10.1,5,4.6,5.34
COc1ccc(-c2coc3ncnc(N)c23)cc1,1.54,3.61,19.2,-0.37,5.22,3.83,4.61,2.73,3.86,0.71,2.62,-1.54,0.23,-1.26,0.51,4.38,5.45,4.53,6.4,5.16
COc1cc(C=NNc2ncnc3c2cnn3-c2ccccc2)ccc1O,9.46,4.3,28.8,1.97,11,5.08,23.7,47.7,79.2,41.6,78.1,3.83,28.3,10.8,39.6,2.12,6.67,2.39,2.08,1.28
Cc1nn(C)c2cc(N(C)c3ccnc(Nc4cccc(S(N)(=O)=O)c4)n3)ccc12,3.34,0.4,0.86,-1.86,-1.3,2.83,2.82,1.79,3.95,0.37,5.82,-3.06,-2.18,-1.56,4.09,3.35,10.2,2.91,4.88,2.88
